Most compounds without a hit are left out; they make up all but 1.3% or so of the library.
p53 reactivator: qHTS assay for re-activators of p53 using a Luc reporter | H1299 p53-A138V BP100-luciferase reporter, luminescence, 24 h | Potency, µM (titrated, usually from 92.2 µM), for inactives: top-dose activity change, positive = activation, actives largely listed as activators | 320,000 tested, 0.063% active; further: potency means the concentration at half of the fitted maximal effect; % of control where 0% means no effect; nearly all actives have a fitted effect of over 45% in size
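p53-null H1299 cells stably carrying temperature-sensitive p53-A138V and a BP100-luciferase reporter were pinned with compounds (4-point, 1:5 series) and held 24 hrs at 37 deg C. Luminescence was read 10 min after detection reagent.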
BRCA1 expr act: qHTS Assay to Identify Small Molecule Activators of BRCA1 Expression; MCF7-BRCA1-FFLuc reporter, luminescence, 48 h; response scale: scaled: vehicle 0%, 10 µM genistein 100%; Potency, µM (series often up to 46.1 µM), for the others: at the top dose activation, hits mostly activators; 380,000 tested, 1.1% active; AID 624202, 2012; further: potency means the concentration at half of the fitted maximal effect; nearly all actives have a fitted effect of over 80% in size
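Luminescence from a BRCA1-driven firefly luciferase in MCF7 cells was read after 48 h compound exposure at 37 C. Data normalized against DMSO and a 10microM genistein activation control, then curve-fitted across the titration.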
TCR act: Activators of T cell receptors: qHTS campaign; primary human leukocytes, anti-CD3, IL-2 HTRF, 48 h; Potency, µM (doses to about 9.22 µM), for inactives: top-dose activation of IL-2 secretion, usual class: activators; 330,000 tested, under 10 active; further: % of control where 0% means no effect
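Primary human leukocytes were stimulated with a-CD3 beads plus compounds for 48 hr without co-stimulation; secreted IL-2 was quantified by HTRF using a-IL-2-K (europium cryptate) and a-IL-2-d2, excited at 320nm with acceptor emission read at 665nm.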
Mito fusion act: qHTS Assay for Small Molecule Inhibitors of Mitochondrial Division or Activators of Mitochondrial Fusion | S. cerevisiae fusion-defective mutant growth rescue, CellTiterGlo 48 h | Potency, µM (doses to about 46.1 µM), inactives show at the highest dose growth rescue (activation), hits mostly activators | AID 485298, 2010 | 320,000 tested, 0.23% active; further: potency means the concentration at half of the fitted maximal effect; % of control where 0% means no effect; nearly all actives have a fitted effect of over 45% in size
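Compounds are tested for their ability to restore growth of mitochondrial fusion-defective yeast strains at non-permissive 37C in YPEG medium over 48 hours. Viability is quantified by luciferase luminescence.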
IL2 activator: qHTS of IL-2 Activators; IL-2 activation reporter assay, cell-based qHTS; stimulated with anti-CD3/CD4/CD28 beads; in transgenic mouse T cells; activation, % (series mostly up to about 46 µM); 360,000 tested, 0.065% active; AID 652025, 2013; in the data active means activation above about 50%; inconclusive means mostly about 30% to 49%; further: 0% is about no effect
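Unstimulated transgenic mouse T cells, 750 per well, received compound and, after 60 minutes, anti-CD3/anti-CD4 bead plus anti-CD28 stimulation. EGFP and DsRed were quantified after 18 hours.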
Active calls of the source: *; ? = inconclusive; / = no result shown; ! = not active in a repeat; [ ] = another dose, or the depositor's remark. Unless noted, the call rests on the fitted dose curve; in most records, active means well fitted curve in the direction sought with a large enough effect; inconclusive means small, poorly fitted or top-dose-only effect, or another doubt; inactive means no such curve, though single readings can be large; an effect the other way counts as inactive or inconclusive.

SMILES	p53 reactivator	BRCA1 expr act	TCR act	Mito fusion act	IL2 activator
Cc1ccc(O)c(NC(=O)CCC2CCCCC2)c1	10%	4µM*	0%	-4%	1
CCN(CC)S(=O)(=O)c1cnccc1N1CCN(c2cccc(Cl)c2)CC1	-1%	-50%	-2%[46.1 µM]	13µM*	-4
O=C(N/N=C/c1ccc(O)cc1)c1cc(C2CC2)[nH]n1	19%	3%	4%	2%	-2
Cc1cc(NCc2ccccn2)n2ncc(-c3ccc(Cl)cc3)c2n1	?	18%	0%	5%	0
COC(=O)N/N=C(C)/C=C/c1ccccc1	/	3.5µM*	-1%	/	-6
O=C(c1ccco1)N1CCN(c2ccc(Cl)cc2)CC1	?	11µM*	2%	4%	-1
CCOc1ccc(CCNC(=O)c2cn(CC)c3ccc(S(=O)(=O)N4CCCCCC4)cc3c2=O)cc1OCC	/	-11%	/	/	/
C(=N\NCc1ccccc1)/c1ccc2nccnc2c1	7%	4.5µM*	-5%	1%	1
Cc1ccc(S(=O)(=O)N(C(=O)c2ccncc2)c2ccc3oc4c(c3c2)CCCC4)cc1[N+](=O)[O-]	23%	-38%	0%[46.1 µM]	18µM*	3
COc1ccc(-c2cn3ccccc3n2)cc1	2%	13%	1%	-15%	2
O=C(Nc1cc(OC(=O)C(F)(F)F)c2nonc2c1OC(=O)C(F)(F)F)C(F)(F)F	/	-70%	/	/	/
Clc1ccc(-n2ncc3c(NCc4ccccn4)ncnc32)cc1	12%	10µM*	-3%	-1%	2
COc1ccccc1-c1ccc(Nc2cccc(C(C)=O)c2)nn1	?	71%	13%	6%	-1
CC(=O)c1ccc(NC(=O)CSc2nccn2CCc2ccccc2)cc1	?	13µM*	-3%	0%	0
CNC(=S)N/N=C(\C)c1ccc(N2CCOCC2)cc1	?	8.9µM*	2%[46.1 µM]	-2%	0
COc1cc(SC)ccc1C(=O)NCCc1c[nH]c2ccccc12	/	47%	/	-4%	-1
Oc1ccc(-c2nnc(SCc3ccccc3)o2)cc1	/	10µM*	-3%	4%	0
O=C(CSc1ccc(F)cc1)NC1CCCCC1	18%	11µM*	0%	-6%	0
Nc1ccc(N2CCN(c3ccc(Cl)c(Cl)c3)CC2)cc1	4%	-23%	-3%[46.1 µM]	13µM*	0
Cc1ccc(NC(=O)c2sc3nc(CCl)[nH]c(=O)c3c2C)c(C)c1	5%	11µM*	1%	7%	-4
CC1CCN(S(=O)(=O)c2cc(C(=O)Nc3ccc(Br)cc3F)n(C)c2)CC1	/	-29%	/	/	/
COc1ccc(Nc2ccc([N+](=O)[O-])cn2)cc1	/	?	-9%	4%	2
CCOc1ccc(N=Nc2c(N)[nH][nH]c2=O)cc1	?	5µM*	0%[46.1 µM]	-11%	1
CCCCc1c(O)nc2sc3cc(OC)ccc3n2c1=O	20%	11µM*	-1%	2%	-1
Fc1ccc(-c2nnc(Cc3nnc(-c4ccc(F)cc4)o3)o2)cc1	-7%	1%	7%	3%	-2
SMILES	p53 reactivator	BRCA1 expr act	TCR act	Mito fusion act	IL2 activator
COc1ccc(-c2nc(-c3ccccc3OC)no2)cc1OC	?	10µM*	1%	29%	-1
Cc1ccccc1SCC(=O)OCC(=O)Nc1sccc1C(N)=O	?	0%	0%[46.1 µM]	-3%	-2
C/C(=N\NC(=O)c1nn(C)c(C)c1Br)c1ccc(NC(=O)C2CCCC2)cc1	23%	5µM*	-1%	4%	-1
N/C(=N\OC(=O)c1ccc2c(c1)OCO2)c1ccncc1	14%	4.5µM*	1%	1%	0
Cc1c(C)c2ccc(O[C@@H]3O[C@H](CO)[C@H](O)[C@H](O)[C@H]3O)cc2oc1=O	2%	3%	-5%	6%	-2
O=C(Cc1ccc(Cl)cc1)Nc1ccc(N2CCN(C(=O)c3ccco3)CC2)cc1	-10%	-27%	1%	0%	-2
O=C1CN(C(=O)COc2ccc([N+](=O)[O-])cc2Cl)c2ccccc2N1	-1%	11µM*	-2%	-4%	0
